# Hits are enriched below; roughly 3.1% of the tested compounds scored in any of these assays.
# VDR inhibitor: Inhibitors of the vitamin D receptor (VDR): qHTS. Potency, µM, for inactives: max response, negative = inhibition, hits mostly inhibitors. actives 0.93% (n = 400,000). VDR-SRC2-3 peptide fluorescence polarization, 2 h. Vitamin D3 receptor (Homo sapiens), P11473. AID 504847, 2011; note: potency is the fitted concentration of half-maximal effect; % is set by controls: 0 for no effect and ±100 for the full control effect
#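 VDR–SRC2-3 interaction, FP format. Cmpds 23 nl via pintool, brief spin, 2 h ambient incubation.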
# KAT2A inh: qHTS Assay for Inhibitors of GCN5L2 | Histone acetyltransferase KAT2A (Homo sapiens), Q92830 | GCN5L2 HAT assay, ThioGlo1 CoA-SH fluorescence | Potency, µM (top dose mostly 58.9 µM), without a hit: at the highest dose activity change, negative = inhibition, actives largely listed as inhibitors | actives 0.21% (n = 390,000) | AID 504327, 2011; note: potency is the fitted concentration of half-maximal effect; % is set by controls: 0 for no effect and ±100 for the full control effect
#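 Free CoA generated was detected with ThioGlo1 (50uM) fluorescence at Ex340nm/Em540nm, read immediately and after 20 min at room temperature. Enzyme, 20 nM in HEPES pH 7.5 buffer, saw compounds 15 min before adding 75uM H3(1-25) peptide and 70uM acetyl-CoA.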
# PI4K2A inh: qHTS for small molecular inhibitors of PI4K2A. AID 1346378, 2018. purified PI4K2A, ADP-Glo luminescence, 1 h; stronger effect = lower value. Phosphatidylinositol 4-kinase type 2-alpha (Homo sapiens), Q9BTU6. activity change, negative = inhibition, % at 76.9 µM. actives 0.13% (n = 420,000); in the data active = activity change below about -50%; inconclusive = mostly about -30% to -49%;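 note: -100% = wells without enzyme as full effect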
#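 Compounds are screened against recombinant PI4K2A using PI as substrate and ATP, the latter dispensed at 300 microM. Reactions run one hour at ambient temperature before ADP-Glo detection; full inhibition defined by wells lacking enzyme.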
# PLK1 PBD inh: qHTS for Inhibitors of PLK1-PDB (polo-like kinase 1 - polo-box domain): Primary Screen | Serine/threonine-protein kinase PLK1 (Homo sapiens), P53350 | Plk1 PBD binding of FITC phosphopeptide, fluorescence polarization | Potency, µM, without a hit: max response, negative = inhibition, actives largely listed as inhibitors | actives 2.8% (n = 360,000) | AID 720504, 2013; note: potency is the fitted concentration of half-maximal effect; series mostly up to about 57 µM; % is set by controls: 0 for no effect and ±100 for the full control effect; nearly all actives have a fitted effect of over 65% in size
# Target sequence (P53350 whole entry, looked up, the tested form may be a part): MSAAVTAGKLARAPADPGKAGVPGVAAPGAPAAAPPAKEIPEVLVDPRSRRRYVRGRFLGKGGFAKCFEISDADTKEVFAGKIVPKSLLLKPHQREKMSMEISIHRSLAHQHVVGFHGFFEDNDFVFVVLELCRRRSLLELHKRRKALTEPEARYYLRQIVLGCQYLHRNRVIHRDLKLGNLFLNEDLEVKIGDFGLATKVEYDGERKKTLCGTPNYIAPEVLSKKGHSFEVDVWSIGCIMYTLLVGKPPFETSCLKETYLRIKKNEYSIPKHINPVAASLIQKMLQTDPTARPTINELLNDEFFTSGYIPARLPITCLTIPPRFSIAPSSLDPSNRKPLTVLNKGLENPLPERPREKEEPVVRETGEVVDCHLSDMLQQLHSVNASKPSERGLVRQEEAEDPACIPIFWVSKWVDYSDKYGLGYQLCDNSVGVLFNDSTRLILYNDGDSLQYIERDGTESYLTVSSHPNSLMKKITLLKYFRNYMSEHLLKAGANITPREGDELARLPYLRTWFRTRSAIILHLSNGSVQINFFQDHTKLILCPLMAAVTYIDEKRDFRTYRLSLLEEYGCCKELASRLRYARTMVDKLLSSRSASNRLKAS
# GLS inh: qHTS for Inhibitors of Glutaminase (GLS); Glutaminase kidney isoform, mitochondrial (Homo sapiens), O94925; GLS enzymatic activity, qHTS titration; Potency, µM (doses to about 45.5 µM), for inactives: at the highest dose activity change, negative = inhibition, usual class: inhibitors; actives 0.21% (n = 410,000); note: potency is the fitted concentration of half-maximal effect; % is set by controls: 0 for no effect and ±100 for the full control effect
#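 hKGA; 45 mM KH2PO4 pH 8.2 + 0.02% Tween-20; cpd via pin tool; 1 mM Gln soln; GluOx/HRP/Amplex Red; RT 30 min; fluor. t0 & final.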
# USP1 UbRho: Inhibitors of USP1/UAF1: Hit Validation in Primary Assay | shares compounds with VDR inhibitor | Ub-Rhodamine cleavage, fluorescence kinetic read | Potency, µM (series often up to 114 µM), inactives show at the top dose activity change, negative = inhibition, actives largely listed as inhibitors | actives 50% (n = 50) | AID 540327, 2011
# VDR inh confirm: qHTS for Inhibitors of the vitamin D receptor (VDR): Hit Validation in Primary Screen; actives 89% (n = 840); Potency, µM, usual class: inhibitors; shares compounds with VDR inhibitor; VDR-coactivator inhibition assay, qHTS confirmation; AID 602199, 2012; note: potency is the fitted concentration of half-maximal effect
# VDR FP fluor: qHTS for Inhibitors of the vitamin D receptor (VDR): Hit Validation using a Fluorescein Assay. Potency, µM (doses to about 57.1 µM), for the others: top-dose activity change, negative = inhibition, most hits filed as inhibitors. VDR-coactivator binding, fluorescein fluorescence polarization. actives 48% (n = 840). AID 602200, 2012. shares compounds with VDR inhibitor; note: potency is the fitted concentration of half-maximal effect
# VDR bla reporter: qHTS for Inhibitors of the vitamin D receptor (VDR): Hit Validation using a Beta-Lactamase Assay. shares compounds with VDR inhibitor. VDR beta-lactamase reporter cells, FRET ratio; cells co-treated with VDR agonist LG190178. Potency, µM (doses to about 46.1 µM), inactives show top-dose activity change, negative = inhibition, most hits filed as inhibitors. actives 23% (n = 840); note: potency is the fitted concentration of half-maximal effect; % is set by controls: 0 for no effect and ±100 for the full control effect
# VDR cytotox: qHTS for Inhibitors of the vitamin D receptor (VDR): Hit Validation using a Cytotoxicity Assay | AID 602204, 2012 | shares compounds with VDR inhibitor | actives 18% (n = 840) | cytotoxicity counter-screen, cell viability, qHTS | Potency, µM (top dose mostly 48.3 µM), for the others: at the top dose activity change, negative = cytotoxicity, actives largely listed as cytotoxic;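 note: potency is the fitted concentration of half-maximal effect; plate controls were DMSO for no effect and high-concentration cycloheximide for full effect; nearly all actives have a fitted effect of over 75% in size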
# Numbers without * were called inactive; u = inconclusive; x = no result given; [ ] = dose if it differs, or a comment. Unless noted, calls come from the whole dose curve; as a rule, active = well fitted curve in the direction sought with a large enough effect; inconclusive = small, poorly fitted or top-dose-only effect, or another doubt; inactive = no such curve, though single readings can be large; an effect the other way counts as inactive or inconclusive.
SMILES,VDR inhibitor,KAT2A inh,PI4K2A inh,PLK1 PBD inh,GLS inh,VDR inh confirm,VDR FP fluor,VDR bla reporter,VDR cytotox,others
Cc1nnc(Sc2cc(NCCO)c([N+](=O)[O-])c3nonc23)s1,22µM*,-25%,-19,2.4µM*,-3%,4.2*,u,u,u,
O=C1Nc2ccc(I)cc2/C1=C/c1cc(Br)c(O)c(Br)c1,25µM*,22µM*,-5,x,x,x,x,x,x,USP1 UbRho=74µM*
CSCC[C@H](NC(=O)[C@H](CO)NC(=O)[C@H](Cc1ccc(O)cc1)NC(=O)[C@@H](N)CO)C(=O)N[C@@H](CCC(=O)O)C(=O)N[C@@H](Cc1cnc[nH]1)C(=O)N[C@@H](Cc1ccccc1)C(=O)N[C@@H](CCCNC(=N)N)C(=O)N[C@@H](Cc1c[nH]c2ccccc12)C(=O)NCC(=O)N[C@@H](CCCCN)C(=O)N1CCC[C@H]1C(=O)N[C@H](C(=O)NCC(=O)N[C@@H](CCCCN)C(=O)N[C@@H](CCCCN)C(=O)N[C@@H](CCCNC(=N)N)C(=O)N[C@@H](CCCNC(=N)N)C(=O)N1CCC[C@H]1C(=O)N[C@H](C(=O)N[C@@H](CCCCN)C(=O)N[C@H](C(=O)N[C@@H](Cc1ccc(O)cc1)C(=O)N1CCC[C@H]1C(=O)N[C@@H](CC(N)=O)C(=O)NCC(=O)N[C@@H](C)C(=O)N[C@@H](CCC(=O)O)C(=O)N[C@@H](CC(=O)O)C(=O)N[C@@H](CCC(=O)O)C(=O)N[C@@H](CO)C(=O)N[C@@H](C)C(=O)N[C@@H](CCC(=O)O)C(=O)N[C@@H](C)C(=O)N[C@@H](Cc1ccccc1)C(=O)N1CCC[C@H]1C(=O)N[C@@H](CC(C)C)C(=O)N[C@@H](CCC(=O)O)C(=O)N[C@@H](Cc1ccccc1)C(=O)O)C(C)C)C(C)C)C(C)C,-3%,-10%,x,x,x,x,x,x,x,
COc1cc(/C=C2\C(=O)ON=C2c2ccccc2)cc(Cl)c1O,45µM*,-9%,-16,u,u,5.3*,199%,u,-28%,
CCCC(=O)OCCNc1cc(Sc2nccn2C)c2nonc2c1[N+](=O)[O-],50µM*,-2%,7,2.4µM*,1%,8.4*,u,16µM*,21µM*,
Cc1ccc(NC(=O)N(Cc2cn(C)c3ccccc23)C2CCCCC2)cc1C,-9%,-3%,1,x,12%,x,x,x,x,
N#CC1=C(N)C(C#N)(C#N)[C@H](c2cccnc2)[C@H]2CN(C(=O)OCc3ccccc3)CC=C12,13µM*,-3%,-2,u,5%,27*,u,33%,13%,
O=C(O)COc1ccccc1C(Nc1cccnc1)c1cc(Cl)c2cccnc2c1O (centres undefined),22µM*,u,-16,1.2µM*,36%,13*,u,10%,21%,
CCCCN1C(=O)C(=Nc2cccc3cnccc23)c2ccccc21,50µM*,-5%,11,-14%,29%,15*,u,12%,29%,
O=S(=O)(c1ccccc1)N(c1ccccc1)S(=O)(=O)c1ccccc1,-3%,x,7,4%,-14%,x,x,x,x,
CCC(=O)Nc1cccc(C2=NOC3(C2)C[C@@H](C(N)=O)N(C(=O)COc2ccc(Cl)cc2)C3)c1 (some centres undefined),-9%,-5%,-2,1%,3%,x,x,x,x,
Cc1ccc(S(=O)(=O)/C=C2\NC(=O)CS2)cc1,-14%,-22%,-8,u,59%,x,x,x,x,
CS(=O)(=O)c1ccc(-c2cn3ccccc3n2)cc1,x,x,-7,x,x,x,x,x,x,
Cc1[nH]n(-c2ccc(Cl)cc2)c(=O)c1/C=N/c1nnc(-c2ccccc2)s1,5%,-2%,-2,0%,16%,x,x,x,x,
CC(C)c1ccc(Nc2ncnc3c2c(-c2ccccc2)cn3-c2ccccc2)cc1,4%,-5%,-5,x,-5%,x,x,x,x,
CC1=NN(c2cccc(C(=O)O)c2)C(=O)/C1=C\C=C/c1ccccc1,u,-19%,-10,5.3µM*,16µM*,3.2*,3.2µM*,8.2µM*,u,
CCOc1cccc2oc(-c3ccccc3Cl)cc(=O)c12,-13%,-21%[88.6 µM],x,x,x,x,x,x,x,
CCOC(=O)c1ccc([N+](=O)[O-])c(CS(=O)(=O)c2ccc(Cl)cc2)c1,10%,-4%,-2,1%,-3%,x,x,x,x,
O=c1nc2ccccc2c2n1CC(CN1CCN(c3ccccc3)CC1)N2 (centres undefined),10%,-5%,x,x,x,x,x,x,x,
CCSc1nc2cc(S(=O)(=O)N3CCOCC3)ccc2o1,25µM*,u,4,3µM*,-20%,9.5*,u,-1%,24%,
[O][C@H]1[C@@H](O)[C@@H](CO)O[C@@H](O[C@@H]2[C@@H]3OC[C@H]2O[C@H](O[C@@H]2[C@@H](O)[C@H](C[C@@H]4[C@@H]5OC[C@H]4O[CH][C@@H]5O)O[C@H](CO)[C@@H]2OS(=O)(=O)O)[C@@H]3OS(=O)(=O)O)[C@@H]1O,0%,18%,x,x,x,x,x,x,x,
Oc1ccccc1C=NN=Cc1c(O)ccc2ccccc12,-22%,x,-9,-1%,6%,x,x,x,x,
COC(=O)c1cccc(Nc2nn3c(=O)c4cc5c(cc4nc3s2)OCO5)c1,-9%,0%,-4,x,-6%,x,x,x,x,
COc1ccc(/C=C2/C(=O)N(c3ccccc3)N=C2C)cc1Br,50µM*,-6%,u,2.1µM*,5%,9.5*,u,20%,4%,
CC(C)C[C@@H]1COc2cc(Br)ccc2S(=O)(=O)N1Cc1cn(Cc2ccc(Br)cc2)nn1,x,x,3,x,x,x,x,x,x,
SMILES,VDR inhibitor,KAT2A inh,PI4K2A inh,PLK1 PBD inh,GLS inh,VDR inh confirm,VDR FP fluor,VDR bla reporter,VDR cytotox,others
O=C(Nc1cc(S(=O)(=O)N2CCOCC2)ccc1N1CCCCC1)c1ccccc1Br,89µM*,-16%,0,4.7µM*,27%,17*,u,17%,19%,
CC(C)c1nnc(NC(=O)CCS(=O)(=O)c2nc(-c3cccs3)cc(C(F)(F)F)n2)s1,22µM*,-9%,7,u,9%,9.5*,u,u,u,
CCCC(=O)NCCc1c2n(c3ccc(OC)cc13)CCCc1ccccc1-2,0%,-16%,4,x,x,x,x,x,x,USP1 UbRho=u
c1ccc(CCc2nn3c(Cc4ccccc4)nnc3s2)cc1,79µM*,-19%,0,11µM*,u,28*,25µM*,-5%,u,
Cc1ccc(NC2SC(=O)N(Cc3cccc(C(=O)O)c3)C2=O)c(C)c1 (centres undefined),91%,-2%,-5,u,-6%,x,x,x,x,
O=C(CCS(=O)(=O)c1nc(-c2ccc3c(c2)OCO3)cc(C(F)(F)F)n1)Nc1ccc(Br)cc1,13µM*,-12%,4,x,4%,3.2*,3.5µM*,23µM*,u,

# Screening results: PubChem BioAssay, National Center for Advancing Translational Sciences (NCATS)
